Experimental data from the antibiotic and cytotoxicity screens of Wong et al. (2023).
Screen size: about 39,000 compounds; about 1,500 (3.8%) were called active. The full list was thinned out, with actives kept by preference.

The compounds below were run on HSkMC (human skeletal muscle cells) (assay: cytotoxicity call (relative viability < 0.9)). Details: 10 µM.

Row | SMILES | cytotoxicity call
1 | O=C(C[C@@H]1C[C@H]2c3cc(NC(=O)c4ccc5c(c4)OCO5)ccc3O[C@H]2[C@@H](CO)O1)NCc1ccc(Oc2ccccc2)cc1 | inactive
2 | C[C@H]1CCCCO[C@@H](CN(C)Cc2ccc(C(F)(F)F)cc2)[C@@H](C)CN([C@@H](C)CO)C(=O)c2cc(NC(=O)NC3CCCCC3)ccc2O1 | active
3 | C[C@@H]1CCCCO[C@H](CN(C)Cc2ccccc2)[C@H](C)CN([C@@H](C)CO)C(=O)c2cc(NC(=O)Nc3ccc(C(F)(F)F)cc3)ccc2O1 | active
4 | CC(=O)NCCCC[C@@H]1NC(=O)[C@H]2C[C@@H](C(=O)NCc3ccc(F)cc3)[C@@H](c3ccc(O)cc3)N2C1=O | inactive
5 | Cc1ccc(S(=O)(=O)Nc2ccc3c(c2)C(=O)N([C@H](C)CO)C[C@@H](C)[C@H](CN(C)Cc2ccc(-c4ccccc4)cc2)O3)cc1 | inactive
6 | CCN(CC)CCS(=O)(=O)[C@@H]1CCN2C(=O)c3coc(n3)CC(=O)C[C@H](O)/C=C(C)/C=C\CNC(=O)/C=C/[C@@H](C)[C@H](C(C)C)OC(=O)[C@@H]12 | inactive
7 | CC(C)C#Cc1ccc2c(c1)O[C@@H](CN(C)C(=O)Cc1ccccn1)[C@H](C)CN([C@H](C)CO)S2(=O)=O | inactive
8 | O=C(NCC(F)(F)F)[C@@H]1[C@@H](CO)[C@@H]2Cn3c(cccc3=O)[C@H]1N2C(=O)C1CCC1 | inactive
9 | Cc1noc(C)c1S(=O)(=O)Nc1ccc2c(c1)CC(=O)N([C@@H](C)CO)C[C@H](C)[C@H](CN(C)S(C)(=O)=O)O2 | inactive
10 | C[C@H](CO)N1C[C@H](C)[C@@H](CN(C)Cc2ccncc2)OCCCC[C@H](C)Oc2ccc(NC(=O)CCC(F)(F)F)cc2C1=O | inactive
11 | CC(C)Cn1c(=O)n(C)c(=O)c2[nH]cnc21 | inactive
12 | C[C@@H]1CN([C@@H](C)CO)C(=O)c2cccc(NC(=O)CCCCCC(=O)Nc3ccccc3N)c2O[C@H]1CN(C)Cc1ccc(Cl)c(Cl)c1 | inactive
13 | O=C1C=CC(=O)N1 | active
14 | COc1ccc(NC(=O)N2C[C@H](O)COC[C@H]3O[C@@H](CC(=O)NCc4ccccc4OC)CC[C@@H]32)cc1 | inactive
15 | COc1ccc(C(=O)CC(=O)c2ccc(C(C)(C)C)cc2)cc1 | active
16 | C[C@@H]1CCCCO[C@@H](CN(C)S(=O)(=O)c2ccc(Cl)cc2)[C@@H](C)CN([C@@H](C)CO)C(=O)c2cc(NS(=O)(=O)c3ccc(F)cc3)ccc2O1 | inactive
17 | COc1ccc2c3c([nH]c2c1)[C@@H](CO)N(CC1CCCCC1)C[C@]13CCN(CC1)C(=O)NC1CCCC1 | inactive
18 | Cc1cccc2ccccc12 | inactive
19 | CO[C@H]1CN(C)C(=O)c2cc(NS(=O)(=O)c3cn(C)cn3)ccc2OC[C@@H](C)N(Cc2cccc(F)c2)C[C@H]1C | inactive
20 | CCN(CC)CCOc1ccc(Nc2ncc3cc(-c4c(Cl)cccc4Cl)c(=O)n(C)c3n2)cc1 | active

Row | SMILES | cytotoxicity call
21 | O=C(N[C@H](c1ccc(F)cc1)c1ccc2ccccc2n1)C1CCN(Cc2ccc(Oc3ccccc3)cc2)CC1 | inactive
22 | COc1ccccc1S(=O)(=O)N[C@@H]1CC[C@H](CCNC(=O)C2CC2)O[C@H]1CO | inactive
23 | CC(=O)N1CCO[C@H]2CCN(C(=O)c3cn(C)cn3)C[C@H]21 | inactive
24 | CC(=O)Nc1ncc([N+](=O)[O-])s1 | inactive
25 | C[C@H]1CN([C@@H](C)CO)C(=O)c2cc(NC(=O)NC3CCCCC3)ccc2O[C@H]1CN(C)Cc1ccc(C(=O)Nc2ccccc2N)cc1 | inactive
26 | COCC#Cc1ccc2c(c1)O[C@@H](CN(C)S(=O)(=O)c1ccc(F)cc1)[C@@H](C)CN([C@H](C)CO)S2(=O)=O | inactive
27 | C[C@H]1CN([C@@H](C)CO)C(=O)c2cc(C#CCN(C)C)cnc2O[C@@H]1CN(C)C(=O)Nc1ccccc1F | inactive
28 | C[C@H]1CN([C@@H](C)CO)C(=O)c2cc(NC(=O)Nc3ccc(C(F)(F)F)cc3)ccc2O[C@H]1CN(C)Cc1ccc(C(F)(F)F)cc1 | active
29 | Cc1ncc(NC(=O)c2cccc(C(F)(F)F)c2)cc1-c1cnc(OC2CCOCC2)c(N2CCOCC2)c1 | inactive
30 | C[C@H]1CN([C@@H](C)CO)C(=O)Cc2cc(NC(=O)Cc3ccccc3)ccc2O[C@@H]1CN(C)S(=O)(=O)c1cn(C)cn1 | inactive
31 | C[C@@H]1CN([C@@H](C)CO)C(=O)c2cc(NC(=O)NC3CCCCC3)ccc2O[C@H]1CN(C)C(=O)Nc1cccc2ccccc12 | inactive
32 | C[C@@H]1CN([C@H](C)CO)C(=O)Cc2cc(NC(=O)Nc3ccc(C(F)(F)F)cc3)ccc2O[C@H]1CN(C)S(C)(=O)=O | inactive
33 | CC(=O)N(C)C[C@@H]1Oc2ncc(C#C[C@@H](C)O)cc2C(=O)N([C@@H](C)CO)C[C@@H]1C | inactive
34 | CN1C(=O)C[C@@H]2[C@@H]1CCN2C(=O)c1ccc[nH]1 | inactive
35 | Nc1nc(Cl)nc2c1ncn2[C@H]1C[C@@H](O)[C@@H](CO)O1 | inactive
36 | C[C@@H]1CN([C@@H](C)CO)C(=O)Cc2cc(NC(=O)Nc3cccc4ccccc34)ccc2O[C@@H]1CN(C)C(=O)Nc1ccc(C(F)(F)F)cc1 | active
37 | CC(=O)N1CCc2nc(N)sc2C1 | inactive
38 | O=C(C[C@@H]1C[C@H]2c3cc(NS(=O)(=O)c4ccc(F)cc4)ccc3O[C@H]2[C@@H](CO)O1)NC1CCCCC1 | inactive
39 | COc1ccc(S(=O)(=O)Nc2ccc3c(c2)C(=O)N([C@H](C)CO)C[C@H](C)[C@H](CN(C)Cc2ccc(C(=O)Nc4ccccc4N)cc2)OCCCC[C@@H](C)O3)cc1 | inactive
